Assay [1] relates to Wnt5a (protein binding on small-molecule microarray). Description: small molecules binding Wnt5a protein – biophysical, small-molecule microarray, 635/667 nm fluorescence, primary screen (AID 1142).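 Further: fluorescence read at 667 nm with signal to noise per printed feature.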 The following applies: 635 nm fluorescence, higher = more signal.
A short description of assay [2]: ATP-based viability of Huh7 replicon cells – cell-based, CellTiter-Glo luminescence, basal, 48 h, cytotoxicity control for HCV replication inhibitor project, primary screen (AID 1143).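 Further: Huh7 hepatoma cells carrying a hepatitis C replication reporter with no stimulus; test concentration not given here.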 The following applies: higher = more signal, called active from +8 up or from −8 down.
The nature of assay [3]: Pseudomonas biofilm growth suppression – PAO1 strain, BacTiter-Glo luminescence, LB-PBS, primary screen (AID 1144). To be noted: P. aeruginosa PAO1 biofilm, 12 h, higher = more signal.
A short description of assay [4]: basal CRE-LacZ reporter activity in PC12 – cell-based, unstimulated, primary screen (AID 1145). To be noted: no forskolin, luminescence, 4.5 h, higher = more signal, called active from +8 up or from −8 down.
A short description of assay [5]: forskolin-driven CRE-LacZ activity in PC12 – cell-based, CRE-LacZ reporter, forskolin-stimulated, primary screen (AID 1146).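 Further: PC12 cells with 6xCRE LacZ reporter stimulated by forskolin 10 µM; beta-galactosidase reporter signal reflecting CREB driven transcription.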 To be noted: luminescence, 4.5 h, higher = more signal, called active from +8 up or from −8 down.
The target in assay [6] is Streptavidin (Streptomyces avidinii) (UniProt P22629). Description: compounds binding control protein streptavidin – biophysical, small-molecule microarray, 635/667 nm fluorescence, artefact control for SMM compound annotation, primary screen (AID 1147).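 Further: signal reflects streptavidin binding to arrayed compounds as a control protein.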 The following applies: higher = more signal.
Sequence of Streptavidin (Streptomyces avidinii) (P22629 whole entry, looked up): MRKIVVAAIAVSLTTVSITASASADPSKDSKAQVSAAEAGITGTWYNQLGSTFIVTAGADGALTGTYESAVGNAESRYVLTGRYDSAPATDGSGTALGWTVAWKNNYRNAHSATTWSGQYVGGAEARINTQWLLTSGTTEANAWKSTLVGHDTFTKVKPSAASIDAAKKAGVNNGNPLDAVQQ
Assay [7] in a line: probe aInhba binding on compound microarray – biochemical, small-molecule microarray, 635/667 nm fluorescence, primary screen (AID 1148).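 Further: score merges 667nm spot fluorescence with signal-to-noise for antibody binding to printed compounds.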 To be noted: higher = more signal.
Assay [8] concerns the target Torsin-1A (Homo sapiens) (UniProt O14656). Description: TOR1A wild-type binding on microarray – cell lysate, small-molecule microarray, lysate, 635/667 nm, primary screen (AID 1149). The following applies: COS7 hTOR1A-WT lysate, 635 nm fluorescence, higher = more signal.
For assay [9] the target is unchanged. Description: torsin A mutant lysate binding on microarrays – cell lysate, small-molecule microarray, COS7 lysate, 635/667 nm fluorescence, primary screen (AID 1150).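 Further: score pools 667 nm emission and signal to noise measuring lysate protein binding.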 To be noted: COS7 hTOR1A mutant lysate, 635 nm fluorescence, higher = more signal.
Assay [10] has as its system Sonic hedgehog protein (Shh). Nature of the assay: Sonic hedgehog microarray binding compounds – biochemical, small-molecule microarray, 635/667 nm fluorescence, primary screen (AID 1151).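 Further: Shh protein binding to compounds spotted on small-molecule microarray slides; score combines spot fluorescence intensity with signal-to-noise across triplicate slides.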 The following applies: 635 nm fluorescence, higher = more signal.
A short description of assay [11]: optical density shifts of acrAB sulA E. coli – strain DRC41, OD650, 48 h, E. coli filamentation inducer project, primary screen (AID 1152).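 Further: E. coli MC1000 strain DRC41 lacking acrAB efflux pump and sulA.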 The following applies: higher = more signal, called active from +8 up or from −8 down.
The nature of assay [12]: probe aLefty1 binding on compound microarray – biochemical, small-molecule microarray, 635/667 nm fluorescence, primary screen (AID 1153).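 Further: score merges spot fluorescence with signal-to-noise ratio from the scanned slide images.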 To be noted: higher = more signal.
A short description of assay [13]: plasmodial surface anion channel blockers, osmotic lysis – cell-based, P. falciparum Indochina, OD700, 1 h, primary screen (AID 1154). To be noted: P. falciparum Indochina infected RBC osmotic lysis, higher = more signal, called active from +8 up or from −8 down.
Assay [14] can be described thus: plasmodial surface anion channel blockers, osmotic lysis – cell-based, P. falciparum Indochina, OD700, 2 h, primary screen (AID 1155).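 Further: lysis reports solute entry through the parasite surface anion channel PSAC.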 To be noted: P. falciparum Indochina infected erythrocytes, higher = more signal, called active from +8 up or from −8 down.
Assay [15] is described as follows: changes in parasitized red cell lysis, either direction – P. falciparum Indochina, OD700, 3 h, PSAC antagonist project, primary screen (AID 1156). The following applies: P. falciparum-infected erythrocytes, osmotic lysis, higher = more signal, called active from +8 up or from −8 down.
Assay [16] in a line: plasmodial surface anion channel blockers, osmotic lysis – cell-based, P. falciparum Indochina, OD700, 18 h, primary screen (AID 1157). The following applies: P. falciparum Indochina infected erythrocytes, osmotic lysis OD700, 18 h; higher = more signal, called active from +8 up or from −8 down.
Assay [17] is described as follows: S6 kinase pathway phospho-S6 level changes – cell-based, A549, cytoblot, luminescence, serum-stimulated, primary screen (AID 1158).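 Further: serum-stimulated A549 lung adenocarcinoma cells; signal is phosphorylated S6 detected by cytoblot immunostaining with HRP secondary.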 To be noted: 5 h, higher = more signal.
Assay [18] addresses NADPH oxidase 2 (Homo sapiens) (UniProt P04839). Description: compounds shifting NOX2 Amplex Red fluorescence – cell-based, HEK293-NOX2, PMA-stimulated, NOX inhibitor project, primary screen (AID 1159). Further: test concentration not given here. The following applies: 45 min, higher = more signal, called active from +8 up or from −8 down.
The target of assay [19] is NADPH oxidase 4 (Homo sapiens) (UniProt Q9NPH5). Description: compounds shifting NOX4 Amplex Red fluorescence – cell-based, HEK293-NOX4, tetracycline-induced, NOX inhibitor project, primary screen (AID 1160). The following applies: HEK293-NOX4, Amplex Red H2O2 fluorescence, 45 min; higher = more signal, called active from +8 up or from −8 down.
Sequence of NADPH oxidase 4 (Homo sapiens) (Q9NPH5 whole entry, looked up): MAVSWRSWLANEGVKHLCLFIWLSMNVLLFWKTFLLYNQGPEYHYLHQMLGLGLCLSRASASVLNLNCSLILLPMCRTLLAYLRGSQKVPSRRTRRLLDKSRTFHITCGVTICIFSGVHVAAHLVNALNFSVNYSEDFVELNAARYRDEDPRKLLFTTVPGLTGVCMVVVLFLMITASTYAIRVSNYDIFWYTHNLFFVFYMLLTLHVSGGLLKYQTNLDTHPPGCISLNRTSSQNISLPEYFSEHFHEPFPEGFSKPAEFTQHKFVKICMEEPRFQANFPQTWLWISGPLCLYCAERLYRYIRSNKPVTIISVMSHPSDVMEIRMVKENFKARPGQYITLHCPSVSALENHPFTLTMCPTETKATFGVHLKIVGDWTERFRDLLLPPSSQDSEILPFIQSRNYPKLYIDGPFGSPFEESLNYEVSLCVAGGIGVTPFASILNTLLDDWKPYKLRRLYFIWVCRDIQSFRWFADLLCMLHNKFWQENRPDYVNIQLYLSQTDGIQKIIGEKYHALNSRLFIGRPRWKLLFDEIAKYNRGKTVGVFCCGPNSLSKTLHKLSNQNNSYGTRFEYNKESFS
Assay [20] has as its target NADPH oxidase 5 (Homo sapiens) (UniProt Q96PH1). Nature of the assay: compounds shifting NOX5 Amplex Red fluorescence – cell-based, HEK293-NOX5, NOX inhibitor project, primary screen (AID 1161). The following applies: HEK293-NOX5, ionomycin, 45 min, higher = more signal.

Active and inactive are the calls of the source. Unless noted, how the calls were made is not given here.

Sequence of NADPH oxidase 2 (Homo sapiens) (P04839 whole entry, looked up): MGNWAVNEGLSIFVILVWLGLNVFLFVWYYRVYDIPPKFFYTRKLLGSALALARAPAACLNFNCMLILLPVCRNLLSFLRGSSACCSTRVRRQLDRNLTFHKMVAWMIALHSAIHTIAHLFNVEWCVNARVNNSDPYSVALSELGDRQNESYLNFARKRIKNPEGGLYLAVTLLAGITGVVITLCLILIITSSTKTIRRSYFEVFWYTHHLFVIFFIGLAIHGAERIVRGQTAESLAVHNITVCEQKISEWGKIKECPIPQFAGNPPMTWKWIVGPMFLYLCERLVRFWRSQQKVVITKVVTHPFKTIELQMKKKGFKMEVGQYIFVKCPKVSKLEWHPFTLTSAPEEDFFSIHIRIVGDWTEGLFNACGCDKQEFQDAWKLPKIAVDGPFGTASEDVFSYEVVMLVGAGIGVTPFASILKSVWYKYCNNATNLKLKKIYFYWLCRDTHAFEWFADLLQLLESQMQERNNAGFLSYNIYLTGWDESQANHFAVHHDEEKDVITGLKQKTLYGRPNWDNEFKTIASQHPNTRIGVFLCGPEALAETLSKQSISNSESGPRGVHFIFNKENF
Sequence of Torsin-1A (Homo sapiens) (O14656 whole entry, looked up): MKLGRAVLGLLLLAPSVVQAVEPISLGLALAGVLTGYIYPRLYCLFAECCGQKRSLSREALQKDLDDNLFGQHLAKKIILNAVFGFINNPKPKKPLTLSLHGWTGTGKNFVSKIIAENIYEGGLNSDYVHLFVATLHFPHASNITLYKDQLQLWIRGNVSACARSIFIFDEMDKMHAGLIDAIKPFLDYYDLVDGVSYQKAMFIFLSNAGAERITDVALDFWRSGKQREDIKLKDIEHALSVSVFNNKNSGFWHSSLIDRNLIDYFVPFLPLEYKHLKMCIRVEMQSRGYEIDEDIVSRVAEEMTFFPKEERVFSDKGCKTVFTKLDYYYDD
Sequence of NADPH oxidase 5 (Homo sapiens) (Q96PH1 whole entry, looked up): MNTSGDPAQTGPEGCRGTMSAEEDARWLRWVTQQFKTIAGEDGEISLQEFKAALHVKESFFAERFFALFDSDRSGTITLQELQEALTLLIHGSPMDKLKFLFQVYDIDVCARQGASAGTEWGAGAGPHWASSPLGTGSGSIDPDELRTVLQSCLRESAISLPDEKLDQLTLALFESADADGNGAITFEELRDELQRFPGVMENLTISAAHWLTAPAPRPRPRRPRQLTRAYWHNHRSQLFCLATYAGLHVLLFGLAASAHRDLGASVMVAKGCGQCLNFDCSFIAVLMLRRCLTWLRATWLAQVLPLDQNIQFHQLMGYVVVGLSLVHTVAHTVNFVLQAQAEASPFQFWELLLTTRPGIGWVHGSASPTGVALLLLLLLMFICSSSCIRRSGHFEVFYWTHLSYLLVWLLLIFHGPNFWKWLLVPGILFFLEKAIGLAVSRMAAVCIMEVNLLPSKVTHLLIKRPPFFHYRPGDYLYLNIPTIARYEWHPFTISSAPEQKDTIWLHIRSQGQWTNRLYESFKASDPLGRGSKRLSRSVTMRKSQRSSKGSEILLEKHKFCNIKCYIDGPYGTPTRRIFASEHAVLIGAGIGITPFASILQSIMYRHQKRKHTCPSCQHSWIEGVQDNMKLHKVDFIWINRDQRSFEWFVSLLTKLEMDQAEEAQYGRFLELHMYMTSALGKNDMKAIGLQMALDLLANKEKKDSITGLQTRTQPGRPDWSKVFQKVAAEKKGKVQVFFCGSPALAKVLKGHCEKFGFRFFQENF

As to `COC(=O)c1ccc(C#CC(NP(=O)(c2ccccc2)c2ccccc2)c2ccccc2)cc1` (stereo not given), the composite z-score was -0.0176 in [1]; 2.13 in assay [6]; 0.103 in assay [7]; -0.497 in the assay with Torsin-1A (Homo sapiens) [8]; -0.199 in the assay with Torsin-1A (Homo sapiens) [9]; 0.918 in [10]. The same compound gave a composite z-score in assay [12] of 0.0312. The z-score in [2] was -0.351 (inactive); in [3], 0.107 (inactive); in assay [4] it was -0.372 (inactive); in assay [5] it was 1.24 (inactive); in [11] it was -0.817 (inactive); in assay [13], 10.2 (active). The z-score in assay [14] is 1.16 (inactive); in [15], 1.04 (inactive); in [16], 0.936 (inactive); in assay [17] it was 0.806; in assay [18], 0.00908 (inactive); in assay [19], -0.556 (inactive). The z-score in assay [20] was -4.46.
Consider `CN(C)c1ccc(C(O)C2C=CC3C(=O)NC(=O)C3N2Nc2ccc(Cl)cc2Cl)cc1` (stereo not given), for which the composite z-score was -0.0936 in [1]; 0.437 in [6]; 0.13 in assay [7]; -0.0205 with Torsin-1A (Homo sapiens) [8]; 0.776 in the assay with Torsin-1A (Homo sapiens) [9]; -0.214 in assay [10]. For the same compound, in assay [12], the composite z-score is 0.68. Moreover, the z-score was 0.126 (inactive) in [2]; -1.03 (inactive) in assay [3]; 0.629 (inactive) in [4]; 0.628 (inactive) in assay [5]; -0.85 (inactive) in assay [11]; 3.51 (inactive) in assay [13]. Also, the z-score in assay [14] was 0.567 (inactive); in assay [15], 1.45 (inactive); in assay [16] it was 1.27 (inactive); in [17], -0.645; in assay [18], -1.15 (inactive); in assay [19], -4.56 (inactive). For the same compound, in assay [20], the z-score is -2.72.
Turning to `CC(C)C[C@@H]1NC(=O)[C@H](CC(C)C)NC(=O)[C@@]23C(=O)N[C@@H](Cc4ccccc4)C2[C@H](C)[C@@]2(C)O[C@H]2C3/C=C/CC/C=C/CNC1=O` (stereo not given in full), the composite z-score in [1] is -0.048; in assay [6], 1.3; in [7], -0.128; in the assay with Torsin-1A (Homo sapiens) [8], 0.382; with Torsin-1A (Homo sapiens) [9], 0.29; in assay [10], 1.14. For the same compound, the composite z-score in [12] was 0.0275. The z-score in assay [2] is -3.54 (inactive); in assay [3], -1.16 (inactive); in assay [4] it was 0.126 (inactive); in [5] it was -0.792 (inactive); in [11], -0.239 (inactive); in assay [13], 1.7 (inactive). Besides, the z-score in assay [14] was 0.627 (inactive); in [15], 1.33 (inactive); in [16], 0.575 (inactive); in assay [17], -0.0044; in assay [18], 0.123 (inactive); in assay [19], 0.349 (inactive). For the same compound, in assay [20], the z-score is -1.62.
Take `COc1cc2c(cc1OC)CN(C(=O)[C@H]1[C@@H]3C(=O)O[C@@H](c4ccccc4)[C@@H](c4ccccc4)N3[C@@H](c3ccccc3OCCO)[C@]13C(=O)Nc1ccc(C#CC4(O)CCCCCC4)cc13)CC2`: the composite z-score in [1] was determined as 1.01; in [6] it was 0.899; in [7] it was 0.0119; in the assay with Torsin-1A (Homo sapiens) [8] it was 0.808; with Torsin-1A (Homo sapiens) [9], 1.12; in [10] it was 1.33. For the same compound, the composite z-score in assay [12] was found to be 0.0686. Besides, the z-score in assay [2] is -3.68 (inactive); in assay [3], -1.5 (inactive); in [4] it was -0.231 (inactive); in [5] it was 1.57 (inactive); in assay [11] it was 2.29 (inactive); in assay [13], 3.02 (inactive). Besides, the z-score in assay [14] was 2.11 (inactive); in [15], 3.25 (inactive); in assay [16], 1.89 (inactive); in [17], 0.389; in assay [18], 1.07 (inactive); in assay [19] it was 1.65 (inactive). For the same compound, the z-score in assay [20] was 1.43.
Take `O=C1O[C@H](c2ccccc2)[C@H](c2ccccc2)N2[C@H]1[C@@H](C(=O)NC[C@H](O)c1ccccc1)[C@]1(C(=O)Nc3ccc(C#CC4=CCCCC4)cc31)[C@H]2c1ccc(OCCO)cc1`: the composite z-score in assay [1] was 0.271; in assay [6], 0.635; in assay [7], -0.0695; with Torsin-1A (Homo sapiens) [8], 0.257; with Torsin-1A (Homo sapiens) [9], 0.705; in [10], 1.11. In addition, in assay [12], the composite z-score amounted to 0.0248. The z-score in assay [2] is -4.66 (inactive); in assay [3] it was -0.625 (inactive); in assay [4], 0.0653 (inactive); in assay [5], -0.337 (inactive); in [11], -0.266 (inactive); in assay [13], 3.76 (inactive). The z-score was 2.55 (inactive) in [14]; 0.0828 (inactive) in [15]; 2.26 (inactive) in [16]; -0.099 in [17]; 1.13 (inactive) in assay [18]; 0.611 (inactive) in assay [19]. In [20], the z-score worked out at 1.32.
